Experiment [1] can be described thus: qHTS assay for small molecules that induce genotoxicity in human embryonic kidney cells expressing luciferase-tagged ATAD5 (AID 651632). Note: nearly all actives have a fitted effect of over 15% in size. Note: potency is the fitted concentration of half-maximal effect. An outline of the steps: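 A rise in luciferase signal from ATAD5-tagged HEK293T cells marks genetic stress. Cells were exposed to compounds for 16 hr at 37C, 5% CO2, then luciferase was quantified after a 30 min room-temperature incubation with Amplite.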
In general terms: Quantitative high-throughput screening tests each substance at several concentrations.

Experiment [2] in a line: qHTS assay for small molecule agonists of the p53 signaling pathway - cell viability (AID 651633; calls by dose curve; note: nearly all actives have a fitted effect of over 30% in size; note: potency is the fitted concentration of half-maximal effect). Put shortly: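 p53RE-bla cells were treated with compound for 16 hours at 37 C. Cytotoxicity was then measured as CellTiter-Glo luminescence after 30 min at room temperature.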
Experiment [3] is described as follows: qHTS assay for small molecules that induce genotoxicity in human embryonic kidney cells expressing luciferase-tagged ATAD5 - cell viability (AID 651634; calls by dose curve; note: nearly all actives have a fitted effect of over 25% in size; note: potency is the fitted concentration of half-maximal effect). An outline of the steps:
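Cytotoxicity counter-readout: after 15.5 hr compound treatment at 37C, live-cell protease activity in ATAD5-luciferase HEK293T cells measured by CellTiter-Fluor fluorescence, 30 min development at 37C.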

The nature of experiment [4]: qHTS assay for small molecule disruptors of the mitochondrial membrane potential (AID 720635). Note: potency is the fitted concentration of half-maximal effect. Put shortly: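 HepG2 cells exposed to compound 1 hr at 37C, then Mito-MPS dye 30 min. Ratio read of aggregate (540/590 nm) versus monomer (490/535 nm) fluorescence.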
A short description of experiment [5]: qHTS assay to test for compound auto fluorescence at 590 nm (red) in HepG2 cells (AID 720674). Put shortly: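 HepG2 cells, 2,000 per well in MEM with 10% FBS, attached overnight at 37 C, then got 23 nL compound or DMSO. After 1 hr at 37 C, 5% CO2, red fluorescence was read at 540/590 nm against Rose Bengal sodium as reference.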
A short description of experiment [6]: qHTS assay to test for compound auto fluorescence at 535 nm (green) in HepG2 cells (AID 720675).
A short description of experiment [7]: qHTS assay to test for compound auto fluorescence at 460 nm (blue) in HEK293 cells (AID 720678). An outline of the steps: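 Intrinsic compound fluorescence is recorded in live HEK293 cultures after overnight incubation at 37C, 5% CO2, using excitation 405 nm and emission 460 nm. Values are referenced to triamterene.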
Experiment [8] is described as follows: qHTS assay to test for compound auto fluorescence at 590 nm (red) in HEK293 cells (AID 720679). An outline of the steps: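 Red autofluorescence, HEK293 cells: 2,000 cells/well; attach 4-5 hr 37C; add 23 nL cpd or DMSO; incubate o/n 37C 5% CO2; read Ex540/Em590; Rose Bengal sodium reference.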
The nature of experiment [9]: qHTS assay to test for compound auto fluorescence at 535 nm (green) in HEK293 cells (AID 720680).
Experiment [10] is described as follows: qHTS assay to test for compound auto fluorescence at 460 nm (blue) in HEK293 cell free culture (AID 720681). An outline of the steps: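 Compounds were added to cell-free DMEM with 10% FBS and fluorescence read directly. The blue channel used 405 nm excitation and 460 nm emission, with triamterene as the reference fluorophore.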
Experiment [11] in a line: qHTS assay to test for compound auto fluorescence at 535 nm (green) in HEK293 cell free culture (AID 720682). An outline of the steps: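 DMEM + 10% FBS, cell-free; cpd or DMSO pinned in; Ex485/Em535 read; output as fluorescein-equivalent signal.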
Experiment [12] is described as follows: qHTS assay to test for compound auto fluorescence at 590 nm (red) in HEK293 cell free culture (AID 720683). An outline of the steps: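 Cell-free wells of DMEM with 10% FBS received compound, and intrinsic fluorescence was read at excitation/emission 540/590 nm. Values expressed as equivalence to Rose Bengal sodium.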
Experiment [13] can be described thus: qHTS assay to test for compound auto fluorescence at 590 nm (red) in HepG2 cell free culture (AID 720684). Put shortly:
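Rose Bengal sodium served as the reference for red signal. Test compounds were dispensed into serum-containing MEM (10% FBS) without cells, and plates were read at 540/590 nm.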

The nature of experiment [14]: qHTS assay to test for compound auto fluorescence at 535 nm (green) in HepG2 cell free culture (AID 720686).
A short description of experiment [15]: qHTS assay to test for compound auto fluorescence at 460 nm (blue) in HepG2 cells (AID 720687). An outline of the steps: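 HepG2 cells in MEM with 10% FBS, attached overnight at 37 C, were exposed to compound or DMSO for 1 hr at 37 C, 5% CO2. Blue fluorescence was read at 405/460 nm, with triamterene as reference fluorophore.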
A short description of experiment [16]: qHTS assay to test for compound auto fluorescence at 460 nm (blue) in HepG2 cell free culture (AID 720685). Put shortly: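 Cell-free plates of MEM plus 10% FBS received 23 nL compound or DMSO vehicle; blue-channel (405/460 nm) intensity scored against triamterene as reference fluorophore.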
The nature of experiment [17]: qHTS assay for small molecule disruptors of the mitochondrial membrane potential - cell viability (AID 720634; calls by dose curve; note: nearly all actives have a fitted effect of over 20% in size; note: potency is the fitted concentration of half-maximal effect). Put shortly: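 Cytotoxicity was quantified from ATP content by CellTiter-Glo luminescence in the same wells as the MMP dye read-out. HepG2 (2,000 cells/well) were plated overnight and exposed to compounds for 1 hr at 37 C.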
For experiment [18], the target named is Glucocorticoid receptor (Homo sapiens) (UniProt P04150). Description: qHTS assay to identify small molecule agonists of the glucocorticoid receptor (GR) signaling pathway (AID 720691; active = well fitted activation curve with a large enough effect in the signal ratio in the repeat runs, not every such curve was filed as active; the % refers to the signal ratio). Particulars: GR-bla HeLa, beta-lactamase reporter ratio, 18 h; activation: at 62.4 µM (top of the series). Put shortly: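 Agonist-mode qHTS in HeLa cells stably expressing a glucocorticoid-response-element beta-lactamase reporter. Fluorescence intensity read with FRET substrate (2 h, room temperature) after 18 h compound treatment at 37 C.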
Sequence of Glucocorticoid receptor (Homo sapiens) (P04150 whole entry, looked up): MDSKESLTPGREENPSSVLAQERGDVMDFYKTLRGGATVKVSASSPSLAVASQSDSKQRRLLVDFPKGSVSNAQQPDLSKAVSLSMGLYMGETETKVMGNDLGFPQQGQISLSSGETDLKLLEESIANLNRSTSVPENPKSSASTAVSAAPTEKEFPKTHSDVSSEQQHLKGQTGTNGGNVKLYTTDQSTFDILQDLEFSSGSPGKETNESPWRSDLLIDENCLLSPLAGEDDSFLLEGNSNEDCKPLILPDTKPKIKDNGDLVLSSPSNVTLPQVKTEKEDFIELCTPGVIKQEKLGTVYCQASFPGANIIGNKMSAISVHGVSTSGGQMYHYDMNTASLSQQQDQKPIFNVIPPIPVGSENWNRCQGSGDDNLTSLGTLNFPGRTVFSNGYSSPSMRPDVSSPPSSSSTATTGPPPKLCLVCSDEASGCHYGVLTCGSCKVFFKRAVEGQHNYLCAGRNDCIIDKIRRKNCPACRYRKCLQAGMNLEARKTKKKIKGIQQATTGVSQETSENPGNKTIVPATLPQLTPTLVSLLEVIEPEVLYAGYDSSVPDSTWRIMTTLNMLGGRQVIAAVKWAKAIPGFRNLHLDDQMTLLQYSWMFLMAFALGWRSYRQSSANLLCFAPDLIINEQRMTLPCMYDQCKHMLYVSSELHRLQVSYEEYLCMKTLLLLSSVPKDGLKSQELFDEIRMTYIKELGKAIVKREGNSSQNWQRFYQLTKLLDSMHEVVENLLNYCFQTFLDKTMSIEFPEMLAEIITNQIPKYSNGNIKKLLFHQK

The target is the same in experiment [19]. As to the kind of experiment: qHTS assay to identify small molecule antagonists of the glucocorticoid receptor (GR) signaling pathway (AID 720692; active = well fitted inhibition curve with a large enough effect in the signal ratio in the repeat runs, not every such curve was filed as active; the % refers to the signal ratio; note: potency is the fitted concentration of half-maximal effect). Put shortly:
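Inhibition of dexamethasone-driven (5 nM final) beta-lactamase expression was measured in GRE-reporter HeLa cells over 18 h at 37C. Fluorescence was read after 2 h with the B/G FRET substrate at room temperature.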

Values joined by “and” are separate entries in the source; they are usually repeats but may differ in a detail not shown here. Identical values can stand only once. Unmarked numbers belong to inactive results. Records with an inconclusive call do not appear. Active and inactive are the calls of the source. Unless noted, calls come from the whole dose curve; as a rule, active = well fitted curve in the direction sought with a large enough effect in the repeat runs; inconclusive = weak or mixed curves; inactive = no such curve, though single readings can be large; an effect the other way counts as inactive or inconclusive.

In the case of `CC(C)(C)CC(C)(C)c1ccc(OCCOCC[N+](C)(C)Cc2ccccc2)cc1`, the Potency entry in experiment [1], in experiment [5], in experiment [6], in experiment [7], in [8] and in [10] was “inactive” each time. Further, the Potency result in experiment [12], in [13], in [14] and in [15] was “inactive” in each case. Further, the Potency in [2] was 29.8 µM (active) and 61.1 µM (active); in experiment [3], 29.8 µM (active) and 68.5 µM (active); in experiment [4], 11.9 µM (active) and 21.7 µM (active). In addition, the compound was classed as inactive in [9] and in experiment [11].
Take `CCCCCCCCNC(C)C(O)c1ccc(SC(C)C)cc1` (configuration not stated): the Potency entry in experiment [1], in experiment [5], in experiment [7], in experiment [8], in experiment [10] and in [12] was “inactive” each time. Moreover, the Potency entry in [16], in [14] and in experiment [15] was “inactive” throughout. The Potency in experiment [2] and in experiment [3] was 10.6 µM (active) each time. The result in [9] and in experiment [11] was inactive.
For the compound `CN(C)c1ccc(SC#N)cc1`, the Potency entry in experiment [1], in experiment [2], in [3], in experiment [17], in experiment [5] and in [7] was “inactive” throughout. Moreover, the Potency entry in [8], in experiment [10], in experiment [12], in [13], in experiment [16] and in experiment [15] was “inactive” each time. The Potency entry in experiment [18] is “inactive”. Besides, the outcome in experiment [9] and in experiment [11] was inactive.
`CCCN(CCC)C(=O)C(CCC(=O)OCCCN1CCN(CCOC(=O)Cc2c(C)n(C(=O)c3ccc(Cl)cc3)c3ccc(OC)cc23)CC1)NC(=O)c1ccccc1` (configuration not stated): the Potency entry in experiment [1], in [2], in experiment [17], in experiment [5], in [6] and in experiment [7] was “inactive” each time. Also, the Potency entry in [8], in [12], in [13], in experiment [16], in experiment [14] and in experiment [15] was “inactive” throughout. Besides, in experiment [3], the Potency was 26.6 µM (active). The compound was classed as inactive in [9] and in [11].
Consider `C[C@@H](NCCCc1cccc(C(F)(F)F)c1)c1cccc2ccccc12`, for which the Potency result in experiment [1], in experiment [5], in experiment [6], in experiment [7], in experiment [8] and in [10] was “inactive” each time. Besides, the Potency result in experiment [12], in experiment [16], in [14] and in [15] was “inactive” in each case. Further, the Potency in experiment [2] is 18.8 µM (active); in [3] it was 26.6 µM (active); in experiment [17], 26.6 µM (active). In addition, the compound was classed as inactive in experiment [9] and in experiment [11].
Turning to `O=C(Oc1ccccc1)c1ccccc1C(=O)Oc1ccccc1`, the Potency result in [1], in experiment [2], in experiment [3], in experiment [5], in experiment [6] and in experiment [7] was “inactive” in each case. Further, the Potency entry in [8], in [10], in [12], in [13], in [16] and in [14] was “inactive” in each case. For the same compound, the Potency entry in experiment [15], in [18] and in experiment [19] was “inactive” each time. Moreover, the result in experiment [9] and in experiment [11] was inactive.
`O=C(Oc1cccc2cccnc12)c1ccccc1`: the Potency entry in experiment [1], in [2], in experiment [3], in experiment [17], in experiment [5] and in experiment [6] was “inactive” each time. Besides, the Potency entry in experiment [7], in experiment [12], in experiment [13], in experiment [16], in [14] and in [15] was “inactive” each time. For the same compound, the Potency result in experiment [19] is “inactive”. Besides, in experiment [9], the compound was called inactive.
On to `CNCc1cc(F)ccc1Oc1ccc(Cl)c(Cl)c1`, for which the Potency entry in experiment [1], in experiment [2], in experiment [3], in [17], in experiment [5] and in [7] was “inactive” in each case. Also, the Potency result in experiment [8], in experiment [10], in experiment [12], in [13], in [16] and in experiment [14] was “inactive” in each case. The Potency entry in experiment [15] and in experiment [18] was “inactive” in each case. Also, the result in experiment [9] and in experiment [11] was inactive.
For the compound `CC(C)n1nc(-c2cc3cc(O)ccc3[nH]2)c2c(N)ncnc21`, the Potency in [1] was 9.44 µM (active); in experiment [2], 26.6 µM (active); in experiment [3], 0.75 µM (active). Besides, the Potency result in [17], in [5], in experiment [7], in experiment [8], in experiment [10] and in experiment [12] was “inactive” throughout. In addition, the Potency result in [16], in [14] and in experiment [15] was “inactive” each time. Also, the compound was classed as inactive in [9] and in experiment [11].
Take `C[C@H](CCC(=O)O)[C@H]1CC[C@H]2[C@@H]3CC[C@@H]4C[C@H](O)CC[C@]4(C)[C@H]3CC[C@]12C`: the Potency result in experiment [1], in experiment [3], in [5], in [6], in experiment [7] and in experiment [8] was “inactive” each time. Also, the Potency result in experiment [10], in experiment [12], in experiment [13], in experiment [15] and in experiment [18] was “inactive” in each case. The Potency in experiment [2] was 27.2 µM (active) and 27.3 µM (active); in [4], 60.9 µM (active); in experiment [19], 19.4 µM (active) and 43.6 µM (active). In addition, the outcome in experiment [9] and in [11] was inactive.
Consider `COc1cc(-c2nc(NC(=O)c3cc4cc(C)cc(C)c4n3CC(=O)O)sc2CCC2CCCCC2)c(OC)cc1Cl`, for which the Potency entry in [1], in experiment [17], in experiment [5], in [6], in experiment [7] and in experiment [8] was “inactive” each time. For the same compound, the Potency result in experiment [10], in [12], in experiment [13], in experiment [16], in experiment [14] and in [15] was “inactive” throughout. In addition, the figures for the Potency in experiment [2] and in experiment [3] were 3.97 µM (active) and 39.7 µM (active), respectively. For the same compound, the compound was classed as inactive in [9] and in experiment [11].
Consider `CCCCC(CC)COC(=O)c1ccccc1C(=O)O` (configuration not stated), for which the Potency entry in [1], in experiment [2], in experiment [3], in experiment [17], in experiment [5] and in [6] was “inactive” in each case. Further, the Potency entry in [7], in experiment [10], in experiment [12], in experiment [16], in experiment [14] and in experiment [15] was “inactive” throughout. For the same compound, the Potency entry in [18] is “inactive”. In addition, the compound was classed as inactive in experiment [9] and in [11]. The Potency in [19] was 39.6 µM (active).
Regarding `C=CC(=O)OCCn1c(=O)n(CCOC(=O)C=C)c(=O)n(CCOC(=O)C=C)c1=O`, the values for the Potency in [1], in experiment [2] and in experiment [3] were 5.45 µM (active), 27.3 µM (active) and 27.3 µM (active), respectively. Moreover, the Potency result in [17], in experiment [5], in [6], in experiment [7], in experiment [8] and in [10] was “inactive” in each case. Also, the Potency entry in experiment [12], in [13], in experiment [16], in experiment [14] and in [15] was “inactive” throughout. The outcome in experiment [9] was inactive.
